Laboratory results published in PubChem BioAssay (NCATS).
Results filed as inconclusive are left out. A call without a number means that no potency is given here. The source made the active and inactive calls. Calls come from the whole dose curve; as a rule, active = well fitted inhibition curve with a large enough effect; inconclusive = small, poorly fitted or top-dose-only effect; inactive = flat fitted curve, though single readings scatter.

These molecules were tested on Zika virus NS2B-NS3 protease (assay: Primary screen GU AMC qHTS for Zika virus inhibitors (AID 1347154; note: nearly all actives have a fitted effect of over 70% in size)). Conditions: Zika NS2B-NS3 unlinked protease, AMC fluorogenic substrate; series mostly up to 54.1 µM.
Method in brief: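 Fluorogenic AMC-substrate cleavage by noncovalent NS2B-NS3 protease complex (25 nM, pH 8.0 Tris buffer with Tween 20) followed for 15 minutes at room temperature (~20% conversion). Percent inhibition from ex340/em450 signal change, fitted by 4-parameter Hill equation.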

SMILES | Potency
Nc1nc(Cl)nc2c1ncn2[C@@H]1O[C@H](CO)[C@@H](O)[C@H]1F | inactive
FC(F)(F)c1ccc(C=Cc2nc(COc3ccc(CCCCn4ccnn4)cc3)co2)cc1 | inactive
C[C@@H]1CC=CC=CC=CC=C[C@@H](O[C@@H]2O[C@H](C)[C@@H](O)[C@H](N)[C@H]2O)C[C@@H]2O[C@](O)(C[C@@H](O)C[C@@H]3O[C@@H]3C=CC(=O)O1)C[C@H](O)[C@@H]2C(=O)O | inactive
O=C(Nc1ncc(SCCN2CCCC2)s1)[C@]1(c2ccc(S(=O)(=O)C3CC3)cc2)C[C@@H]1C1CCCCC1 | inactive
CCNC(=O)CCCC=CC[C@@H]1[C@H](C=CC(O)CCc2ccccc2)[C@@H](O)C[C@@H]1O (stereo partly drawn) | inactive
COc1c(C)cnc(Cn2cnc3c(Cl)nc(N)nc32)c1C | inactive
COc1ccc2ccc(=O)oc2c1CC=C(C)C | inactive
CNC1[C@H](O)C(O[C@@H]2C(O)C(O[C@H]3O[C@H]([C@@H](C)NC)CC[C@H]3N)[C@@H](N)C[C@H]2N)OC[C@]1(C)O (stereo partly drawn) | inactive
C[C@H]1[C@H](O)O[C@@H]2O[C@@]3(C)CC[C@@H]4[C@H](C)CC[C@@H]1[C@@]24OO3 | inactive
CCN(CC)CCCCNc1nc2cc(Cl)c(Cl)cc2nc1-c1ccc(-c2cccs2)s1 | inactive
CN1CCC[C@H]1CCO[C@](C)(c1ccccc1)c1ccc(Cl)cc1 | inactive
CCOC(=O)N1CCN([N+]([O-])=NOc2cc(ON=[N+]([O-])N3CCN(C(=O)OCC)CC3)c([N+](=O)[O-])cc2[N+](=O)[O-])CC1 | inactive
CCN1C[C@H](C)n2c(c(O)c3c(=O)n(Cc4ccc(F)c(Cl)c4)nc(C(=O)NC)c32)C1=O | inactive
O=C1CN2Cc3c(ccc(Cl)c3Cl)N=C2N1 | inactive
CCc1cc(-c2n[nH]c(C)c2-c2ccc3c(c2)OCCO3)c(O)cc1O | inactive
COc1cc2ncnc(Nc3cc(Br)c(O)c(Br)c3)c2cc1OC | inactive
CC(C)CN(C[C@@H](O)[C@H](Cc1ccccc1)NC(=O)O[C@H]1CO[C@H]2OCC[C@H]21)S(=O)(=O)c1ccc(N)cc1 | inactive
CC1C(=O)OC2C(O)C34C5CC(C(C)(C)C)C36C(OC(=O)C6O)OC4(C(=O)O5)C12O (stereo not drawn) | inactive
C=CC[N+]1([C@H]2C[C@H]3[C@@H]4CC[C@H]5C[C@H](O)[C@@H](N6CCOCC6)C[C@]5(C)[C@@H]4CC[C@]3(C)[C@H]2OC(C)=O)CCCC1 | inactive
NC(=O)c1ncn([C@@H]2O[C@H](CO)[C@@H](O)[C@@H]2O)n1 | inactive
CC(C)CN(C[C@H](O)[C@H](Cc1ccccc1)NC(=O)O[C@H]1CCOC1)S(=O)(=O)c1ccc(N)cc1 | inactive
COc1cc(N2CCN(C)CC2)ccc1Nc1nc(N)c(C(=O)c2c(Cl)cccc2Cl)s1 | inactive
N=C1SC(=Cc2ccc(-c3ccc4c(c3)C(=O)NC4=O)o2)C(=O)N1c1ccc(Br)cc1 | inactive
